# From PubChem BioAssay
# TRPV1 ag – agonists of human vanilloid receptor 1 (TRPV1); Q8NER1; AID 540275; actives 0.19% (n = 320,000); activation, % at 8.33 µM; TRPV1-expressing cells, Fluo-8 calcium influx, agonist mode; in the data active = activation above about 80%; inconclusive = between about 30% and that limit; also: 0% is about no effect
#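 Fluo-8 calcium influx in TRPV1-expressing cells, kinetic read (ex 480/em 520 nm). Compound added and read 3 min for agonist activity, followed by capsaicin at EC20 final and 2 min further read for enhancement.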
# p53 reactivation – restores transcriptional activity of mutant p53. Potency, µM (titrated, usually from 92.2 µM), inactives show at the highest dose activity change, positive = activation, hits mostly activators. H1299 p53-A138V BP100-luciferase reporter, luminescence, 24 h. actives 0.063% (n = 320,000); active = well fitted activation curve with a large enough effect; inconclusive = small, poorly fitted or top-dose-only effect; inactive = no such curve, though single readings can be large or run the other way; also: potency is read from the fitted curve at half-maximal effect; % of control where 0% means no effect; nearly all actives have a fitted effect of over 45% in size
#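 H1299 (p53-null), stable ts p53-A138V + BP100-Luc; 1000 cells/well, Opti-MEM/10% FBS; cpd 4 pt, 1:5; 24 h, 37 deg C, 5% CO2; detection reagent 10 min RT; luminescence.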
# TRPV1 PAM – enhances activation of the human vanilloid receptor TRPV1; potentiation, % at 8.33 µM; TRPV1-expressing cells, Fluo-8 calcium influx, capsaicin EC20 potentiation; Q8NER1; actives 0.02% (n = 320,000); AID 540277; in the data active = potentiation above about 80%; inconclusive = between about 30% and that limit; also: 0% is about no effect
#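 TRPV1-expressing cells were cultured overnight at 35.5C and loaded with Fluo-8 calcium dye for 40 to 90 min at room temperature. After a 10 s baseline, compound was added and calcium influx was read kinetically for 3 min (ex 480/em 520 nm).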
# KCNH2 3.1 block – inhibitors of human KCNH2 3.1 potassium channel isoform. U2OS KCNH2 3.1, thallium flux FluxOr; stronger effect = lower value. activity change, % (tested at about 1.8 µM). actives 0.95% (n = 340,000). AID 720553;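 active = maximum activity change below -70%; inconclusive = maximum activity change from -70% to -50%; inactive = maximum activity change above -50%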;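 also: thallium influx rate constant from kinetic fluorescence after stimulation buffer; % is scaled to controls: 0 for no effect and ±100 for the full control effect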
#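 Thallium flux via FluxOr fluorescence (Red40 quencher, 45 min loading) in U2OS cells virally expressing the KCNH2 3.1 isoform (1.77 x 10^8 /mL virus, overnight at 37 C). Rate constants from 2-min kinetic reads post-stimulation, normalised to positive and negative controls.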
# KCNH2 WT inh – KCNH2 (human, wildtype) channel inhibition; Q12809; U2OS, BacMam KCNH2, thallium flux FluxOr; stronger effect = lower value; activity change, % at 1.84 µM; actives 0.37% (n = 340,000); AID 720551;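 active = maximum activity change below -70%; inconclusive = maximum activity change between -70% and -50%; inactive = maximum activity change above -50%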; also: % is scaled to controls: 0 for no effect and ±100 for the full control effect
#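 U2OS cells were transduced with wild-type KCNH2 virus (2.03 x 10^8 / mL) for 4 h at room temperature, then cultured overnight at 37 C. Thallium flux was read with FluxOr dye. Rate constants were normalized to DMSO controls.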
# ClpP mod – qHTS Assay for Activators of ClpP. ATP-dependent Clp protease proteolytic subunit (Bacillus subtilis (strain 168)), P80244. Potency, µM (doses to about 57.5 µM), for inactives: at the highest dose activity change, negative = active. AID 651965, 2013. actives 1.9% (n = 340,000). purified B. subtilis ClpP, FRET peptide cleavage, 20 min; active = well fitted falling curve with a large enough effect; inconclusive = small, poorly fitted or top-dose-only effect; inactive = no such curve, though single readings can be large or run the other way; also: potency is read from the fitted curve at half-maximal effect; the source files actives as falling curves though it sought activators and does not explain the sign; nearly all actives have a fitted effect of over 65% in size
#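 Buffer: 100 mM Tris/HCl pH8, 100 mM KCl, 0.05% low protease BSA, 2.5% glycerol, 0.01% Tween-20. ClpP 10 microg/mL final; 20 min RT; delta FRET normalized to ADEP and DMSO controls.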
# Active calls of the source: *; u = inconclusive; x = no result shown. A selection: hits, their analogues and other compounds. The true share with any hit is near 2.6%.
SMILES,TRPV1 ag,p53 reactivation,TRPV1 PAM,KCNH2 3.1 block,KCNH2 WT inh,ClpP mod
CCOc1cc(OCC)cc(C(=O)NCCN2CCC(n3c(=O)[nH]c4ccccc43)CC2)c1,x,x,x,x,x,-8.0%
Nc1c(C(=O)Nc2ccccc2Br)sc2nc(-c3cccs3)ccc12,x,x,x,x,x,31.6µM*
CCOc1ccc(-n2c(SCC(=O)N3CCCCCC3)nc3c([nH]c4ccccc43)c2=O)cc1,x,x,x,x,x,-5.4%
CCOC(=O)C1(CCOc2ccccc2)CCN(Cc2ccc(O)cc2)CC1,16.5,u,-5.2,-84.1*,-20.8,3.1%
Cc1ccc(-c2nc3cnccn3c2Nc2ccc(C(C)C)cc2)o1,x,x,x,x,x,-9.1%
C=CCNc1nc2cc(-c3ccccc3C)sc2c(=O)n1C,x,x,x,x,x,-8.8%
CCOC(=O)C1CCCN(c2ncnc3c2cnn3-c2ccc(C)c(Cl)c2)C1 (stereo not drawn),x,x,x,x,x,-13.0%
C=CCOc1ccccc1C1C2=C(CC(C)(C)CC2=O)Nc2c1c(=O)n(C)c(=O)n2C (stereo not drawn),-1.8,-9.4%,0.1,-178.3*,0.7,28.2µM*
COc1ccc(NC(=O)c2ccccc2NC(=O)C2CCCCC2C(=O)O)cc1 (stereo not drawn),x,x,x,0.8,6.4,-4.5%
CC(C)Oc1ccc(C(=O)N/N=C/c2ccc(-c3ccc(S(=O)(=O)Nc4ncccn4)cc3)o2)cc1,0.8,1.4%,-33.1,-2.8,-0.1,14.1µM*
CCc1cc2c(=O)c(-c3ccc4c(c3)OCO4)coc2c(CN(C)C)c1O,1.9,4.5%,-19.9,-1.5,-1.7,3.7%
O=C(OCCn1cncn1)c1cc2ccccc2oc1=O,0.8,5.5%,9.9,2.2,0.2,28.2µM*
CC[C@@H]1[C@H]2CCCC(=O)N3CC[C@@H](C[C@@H]1OC(=O)Nc1ccc4c(c1)OCO4)[C@@H]23,x,x,x,x,x,-1.4%
COc1ccc(NC(=O)N(CCC(C)C)C(C)c2cccs2)c(OC)c1 (stereo not drawn),x,x,x,x,x,1.7%
CC(C)(C)CC(C)(C)Nc1c(-c2ccc(O)cc2)nc2cnccn12,x,x,x,3.7,-18.6,22.4µM*
COc1ccc(-c2nc(C)c(CCNC(=O)c3ccco3)s2)cc1,x,x,x,x,x,4.5%
c1ccc(-c2nnc(-c3c[nH]c4ccccc34)nc2-c2ccccc2)cc1,19.3,-4.0%,-16.4,-33.3,-9.5,-1.6%
CC(C)Cc1nc(N2CCN(C(=O)c3ccccc3)CC2)c(C#N)c2c1CCC2,u,21.2%,-9.7,-5.4,7.3,31.6µM*
CC1CCN(S(=O)(=O)c2ccc3c(c2)N(CC(=O)NCCN2C(C)CCCC2C)C(=O)CS3)CC1 (stereo not drawn),-0.1,-7.6%,0.0,-23.1,-75.7*,-0.6%
c1ccc(C(c2nnnn2C2CCCCC2)N2CCc3ccccc3C2)nc1 (stereo not drawn),3.7,-5.5%,-2.2,9.5,-3.9,2.51µM*
Cn1c(=O)c2c(nc(Oc3ccccc3)n2Cc2c(Cl)cccc2Cl)n(C)c1=O,x,x,x,x,x,-0.1%
Cc1cccc(NC(=O)CNC(=O)CSc2nnc(C(F)(F)F)n2C)c1C,-3.3,5.5%,15.2,-185.6*,-130.3*,0.5%
O=C(NCCO)c1ccc(-c2nnc(Nc3ccc(OC(F)(F)Cl)cc3)c3ccccc23)cc1,x,x,x,x,x,-2.3%
CCCn1c(N)c(N(CCOC)C(=O)c2cccc(S(=O)(=O)N3CCCc4ccccc43)c2)c(=O)[nH]c1=O,-1.1,7.0%,2.3,16.1,-3.5,31.6µM*
Cc1oc2ncn(C)c(=O)c2c1C(=O)NCc1ccccc1,x,x,x,x,x,-2.6%
SMILES,TRPV1 ag,p53 reactivation,TRPV1 PAM,KCNH2 3.1 block,KCNH2 WT inh,ClpP mod
CC(=O)OC1C(N2CCCCC2)c2c(ccc(/C=C/C(=O)N3CCCCC3)c2O)OC1(C)C (stereo not drawn),80.6*,2.7%,-18.1,-5.8,-10.9,x
Cc1nc2ccc(C(=O)NCCCn3ccnc3)cn2c1N(C)CC1CCCCC1,x,x,x,x,x,0.6%
CCOc1cc(OCC)cc(C(=O)NCc2ccco2)c1,28.8,-8.3%,-12.7,-7.6,2.3,14.1µM*
COC(=O)c1c(NC(=O)c2c(-c3ccccc3Cl)noc2C)sc2c1CCC2,16.2,0.1%,-1.5,0.3,-2.0,31.6µM*
CNc1ccc2c3c(cccc13)C(=O)N(C)C2=O,102.6*,2.0%,-2.9,-6.8,-15.0,-0.5%
C=CCOc1ccc2c(OC)c3ccoc3nc2c1OC,13.7,u,-6.6,-1.4,-3.0,22.4µM*
Nc1nc(NCCCN2CCOCC2)nc(Nc2cccc(F)c2)c1[N+](=O)[O-],x,-7.2%,x,-21.1,-2.5,x
CN(C)c1ccc(/C=C\C=C/c2ccnc3ccccc23)cc1,x,x,x,x,x,-0.6%
Cc1cc(C)cc(-n2c(SCC(=O)NCc3ccc(F)cc3)nc3c([nH]c4ccccc43)c2=O)c1,x,x,x,x,x,-10.6%
CCOc1cc(C2Nc3ccccc3C(=O)N2c2ccccc2OC)ccc1O (stereo not drawn),1.1,2.5%,-0.3,-25.4,2.9,u
N#Cc1nc(-c2ccccc2)cc(-c2ccccc2)n1,x,x,x,x,x,-12.0%
O=C(COc1ccc(Cl)cc1)NCCc1csc(-c2ccc(F)cc2)n1,x,x,x,x,x,4.4%
Cc1ccc(NC(=O)CSc2cc(=O)n(C)c3ccc(Cl)cc23)c(Br)c1,x,x,x,x,x,-14.7%
COc1ccc(CC(=O)Nc2ccc(-c3nc4cc(C)ccc4o3)c(O)c2)cc1OC,20.6,20.2%,8.4,-0.9,6.2,35.5µM*
CCOc1ccc(CN2CCN(Cc3cc4c(cc3Cl)OCO4)CC2CCO)cc1 (stereo not drawn),u,-3.4%,-16.7,-119.2*,-110.7*,x
Cc1cc(C)c2cc(C#N)c(NCCCNC(=O)c3ccncc3)nc2c1,x,x,x,10.0,-8.0,3.7%
COC(=O)c1c(NC(=O)c2nc3nc(C)cc(C(F)F)n3n2)sc2c1CCC2,-1.9,-20.0%,91.1*,14.8,11.2,-1.4%
Cc1cc(C)c(-c2csc(NC(=O)/C=C/c3cccs3)n2)c(C)c1,0.9,-1.9%,-0.9,-77.5*,-4.3,-19.4%
CN1CCN(C(=O)C2=C[C@H](c3ccc4c(c3)OCO4)C[C@H](OCCCCO)O2)CC1,x,x,x,-90.7*,-1.5,-9.3%
Cc1ccsc1/C=C/c1ccc2cccc(O)c2n1,2.5,39.8µM*,4.3,-35.0,-5.9,-3.0%
OC(C1=C/C(=C\c2ccncc2)c2ccccc21)c1ccncc1 (stereo not drawn),x,x,x,x,x,-1.4%
Cc1nn2c(C(F)(F)F)cc(-c3ccc(OC(C)C)cc3)nc2c1C#N,x,x,x,x,x,5.01µM*
CCN1CCn2c3c(c4cc(C)ccc42)CCCC31 (stereo not drawn),7.9,12.2%,-13.2,-2.2,3.3,28.2µM*
